Assay outcomes: PubChem, Milwaukee Institute for Drug Discovery
HCV NS3h FP – HCV NS3 helicase inhibitors, primary screen, biochemical, fluorescence polarization, ChemBridge library; Hepatitis C virus NS3 helicase; inhibition, % at 100 µM; 1.6% of 16,000 active; NS3h Cy5-dT15 DNA binding;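 active means inhibition above the average over every tested compound plus 3 SD, cut at about 40% in these data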
Cy5 interf NS3h – Cy5 fluorescence quenchers or enhancers, artefact control for HCV NS3 helicase inhibitor project, biochemical, ChemBridge library, Cy5 readout; fluorescence interference ratio at 100 µM; 6% of 16,000 active; Cy5-dT15 DNA with NS3h, fluorescence interference; actives lie on both sides; signal over control mean, under 1 quenches; AID 720488, 2013;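 active means compound fluorescence over control fluorescence at most 0.8, a quencher, or at least a set upper limit, an enhancer; inactive means ratio between 0.8 and the set upper limit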
Starred values were filed as active, the others as inactive. A selection: hits, their analogues and other compounds. The true share with any hit is near 6.8%.

SMILES	HCV NS3h FP	Cy5 interf NS3h
Cc1ccc(/C=N\NC(=O)/C(=C/c2ccc(N(C)C)cc2)NC(=O)c2ccccc2)c(O)c1	-3	1.1
NS(=O)(=O)c1ccc(N=Cc2ccc[nH]2)cc1	1	1.1
COc1ccc(C(=O)c2ccccc2)c(OC)c1	-6	0.91
Clc1ccc(-c2nc(-c3cccnc3)no2)c(Cl)c1	9	1.1
O=C1CC(c2ccccc2)CC2=C1C(c1cccc([N+](=O)[O-])c1)Nc1ccc(C(=O)c3ccccc3)cc1N2 (stereo unspecified)	14	0.69*
CCOc1ccccc1NC(=O)CN(c1ccc(C)cc1)S(=O)(=O)c1ccc(OC)c(OC)c1	15	0.97
O=C1/C(=C\c2ccccc2)SC(=S)N1NS(=O)(=O)c1ccccc1	-10	0.92
COc1ccc(CCNC(=O)c2ccc(N(Cc3ccc(Cl)cc3)S(C)(=O)=O)cc2)cc1OC	8	0.75*
O=C1/C(=C/c2ccc([N+](=O)[O-])cc2)NC(=S)N1c1ccccc1	8	0.89
O=C(Nc1cccc2nsnc12)c1ccco1	4	1
Cc1ccc(/C=C2\C(=O)NC(=S)N(c3ccc(Br)cc3)C2=O)o1	7	1.1
O=C(Nc1ccccc1C(=O)NCCCO)c1ccccc1	5	1.1
O=C(CO/N=C\c1ccccc1)N=Nc1c(O)[nH]c2ccc(Br)cc12	-6	0.78*
O=C(/C=C/c1ccc2c(c1)OCO2)Nc1ccncc1	-3	1
Cc1cccc(OCCNc2cc(Cl)ccc2[N+](=O)[O-])c1	14	0.82
O=C1C2C3C=CC(C3)C2C(=O)N1c1cccc(-c2nc3ccccc3c(=O)o2)c1 (stereo unspecified)	15	0.76*
COc1ccc(N(CC(=O)Nc2ccc3ccccc3c2)S(=O)(=O)c2ccc(C)cc2)c(OC)c1	10	1.1
O=C1NC(=S)N/C1=C/c1ccc(O)c(Cl)c1	-4	0.98
Cc1ccccc1C(=O)Nc1cccc(Cl)c1	5	0.96
CC12c3ccccc3C(C)(c3ccccc31)C1C(=O)N(c3ccc(C(=O)O)cc3)C(=O)C12 (stereo unspecified)	14	0.72*
COc1ccc(-n2c(C)ccc2C)c(N)c1	6	0.92
O=C(c1ccc2c3c(cccc13)CC2)N1CCN(c2ccccn2)CC1	13	0.99
O=C(Nc1cccc(Cl)c1)Nc1nnc(-c2ccc(Cl)cc2Cl)s1	17	0.75*
COc1ccc(OC)c(NC2=NS(=O)(=O)c3cc([N+](=O)[O-])ccc32)c1	14	1
COc1cc(/C=C2\SC(=S)NC2=O)cc(Br)c1OC	2	0.97
SMILES	HCV NS3h FP	Cy5 interf NS3h
Cc1cc([N+](=O)[O-])ccc1-c1ccc(CO)o1	1	0.92
O=[N+]([O-])c1ccc(CSc2nnc(-c3cccc(F)c3)n2-c2ccccc2)cc1	4	0.79*
Cc1ccc(N2C(=O)CC(N3CCC(C)CC3)C2=O)cc1 (stereo unspecified)	10	1.2*
CC1CCN(C(=O)c2ccc(I)cc2)CC1	5	0.99
CCC(=O)Nc1sc2c(c1C(=O)Nc1ccc(OC)cc1)CCC2	-7	0.9
COc1ccc(C2N(Cc3ccccc3)CCN2Cc2ccccc2)cc1OC	12	0.91
CCOc1ccc(N(CC(=O)NCc2ccc(Cl)cc2)S(=O)(=O)c2ccc(Br)cc2)cc1	3	0.93
CCCOc1ccc(C2C3=C(CC(C)(C)CC3=O)OC3=C2C(=O)CC(C)(C)C3)cc1OCC	9	0.78*
CCC(=O)Nc1ccc(S(=O)(=O)N2CCCCCC2)cc1	-9	0.74*
COc1cc(NC(=O)C(F)(F)F)c(Cl)cc1NC(=O)c1ccccc1	43*	0.93
Cc1ccc(S(=O)(=O)N(CCc2ccccc2)CC(=O)NCc2ccc(Cl)cc2)cc1	17	1
CC(C)(C)c1ccc(-c2n[nH]c(=S)o2)cc1	2	0.97
CCOC(=O)COc1ccc2oc(C)c(C(=O)OC(C)C)c2c1	14	0.86
CCOC(=O)c1sc(NN=C(C#N)C#N)c(C(=O)OCC)c1C	-2	0.56*
Cc1ccc(S(=O)(=O)N2CCN(CCNC(=O)C(=O)Nc3ccc(Cl)cc3)CC2)cc1	-3	0.99
Cc1ccc(SCC(=O)Nc2cccc([N+](=O)[O-])c2)cc1	13	0.95
O=C1/C(=C/c2ccc(Br)o2)SC(=S)N1c1ccccc1	17	0.64*
COc1cc(/C(C)=N\N2CCN(c3ccccc3OC)CC2)ccc1O	-4	0.97
Cc1ccc(CSc2nnc(-c3cccc(F)c3)n2-c2ccccc2)cc1	4	0.88
Cc1nc2sc3c(c2c(=O)[nH]1)CCC3	2	0.63*
